The list is not random: actives were taken first. Their share in the collection is about 1.3%.
BRCA1 expr up: activators of BRCA1 expression | MCF7-BRCA1-FFLuc reporter, luminescence, 48 h; response scale: scaled: vehicle 0%, 10 µM genistein 100% | Potency, µM (top dose mostly 46.1 µM), without a hit: at the top dose activation, hits mostly activators | 1.1% of 380,000 active; further: potency means the concentration at half of the fitted maximal effect; nearly all actives have a fitted effect of over 80% in size
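48 h compound treatment of MCF7-BRCA1-FFLuc cells (phenol-red free MEM, 37 °C), then 15 min with luciferase substrate and luminescence imaging.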
PKM2 activator: activators of human pyruvate kinase M2 | P14618 | purified PKM2, Kinase-Glo ATP luminescence, activation; response scale: 0% is enzyme alone, no compound | Potency, µM (titrated, usually from 57.5 µM), for inactives: at the top dose activation, usual class: activators | 0.34% of 260,000 active; further: potency means the concentration at half of the fitted maximal effect; on the % scale 0 is the no-effect control and ±100 the full control effect; nearly all actives have a fitted effect of over 55% in size
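Kinase-Glo luminescence reports ATP generated from ADP (0.1 mM) and PEP (0.5 mM) by purified hPK-M2 after 1 h at room temperature, pH 7.2 imidazole buffer; intermediate enzyme activity allows detecting inhibitors and activators.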
IL2 activator: activators of IL-2; 0.065% of 360,000 active; activation, % (series mostly up to about 46 µM); IL-2 activation reporter assay, cell-based qHTS; stimulated with anti-CD3/CD4/CD28 beads; in transgenic mouse T cells; in the data active means activation above about 50%; inconclusive means mostly about 30% to 49%; further: 0% is about no effect
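EGFP and DsRed fluorescence is measured by plate cytometry in unstimulated transgenic mouse T cells exposed to compound for 60 minutes, then stimulated 18 hours at 37 degrees C with anti-CD3/anti-CD4 beads plus anti-CD28.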
TSG101-PTAP inh: blocks PTAP/TSG101 interaction to inhibit HIV-1 budding | AID 493005 | 340,000 tested, under 10 active | Potency, µM (highest dose often 115 µM), without a hit: top-dose activity change, negative = inhibition, actives largely listed as inhibitors | Q99816 | Fluorescence polarization, FITC-PTAP peptide / Tsg101 binding; active means well fitted inhibition curve with a large enough effect in the main read-out, with a control signal flat, not every such curve was filed as active; inconclusive means small, poorly fitted or top-dose-only effect, or effect the other way, or a change in a side signal; inactive means no such curve, though single readings can be large or run the other way; further: potency means the concentration at half of the fitted maximal effect; % of control where 0% means no effect
Target sequence (Q99816 whole entry, looked up): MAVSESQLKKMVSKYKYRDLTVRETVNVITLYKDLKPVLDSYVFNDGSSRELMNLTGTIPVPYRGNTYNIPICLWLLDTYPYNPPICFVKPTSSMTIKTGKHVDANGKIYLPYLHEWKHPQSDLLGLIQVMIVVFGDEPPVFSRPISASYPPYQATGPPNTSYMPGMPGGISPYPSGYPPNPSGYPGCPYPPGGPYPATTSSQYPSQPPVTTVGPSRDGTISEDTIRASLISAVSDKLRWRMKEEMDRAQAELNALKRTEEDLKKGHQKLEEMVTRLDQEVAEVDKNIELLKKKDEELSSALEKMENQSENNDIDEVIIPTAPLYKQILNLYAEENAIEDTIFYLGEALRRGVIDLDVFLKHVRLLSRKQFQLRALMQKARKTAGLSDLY
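Compounds were pin-transferred onto Tsg101 binding domain (10 uM final) in HEPES pH 7.5 buffer, then FITC-PTAP peptide was added at 50 nM final. After 20 min at RT, polarization reported peptide displacement across a qHTS concentration series.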
TRPML1 inh: inhibitors of human TRPML1 channel. Q9GZU1. TRPML1-inducible cells, Ca2+ dye fluorescence, FDSS; active compounds read low; inhibition of EC80 agonist-evoked calcium signal. activity change, negative = inhibition, % (concentration not given with the values). 0.02% of 390,000 active. AID 624415; in the data active means activity change below about -50%; inconclusive means between about -30% and that limit;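 further: stimulus is agonist 54-4 at its EC80 concentration; on the % scale 0 is the no-effect control and ±100 the full control effect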
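Tet-induced TRPML1-DL cells loaded with Ca8 no-wash calcium dye were read kinetically on FDSS. Compound addition was followed by EC80 agonist 54-4 (4 uM final); inhibition was read over 110 s.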
TRPML1 ag: human mucolipin-1 channel agonism; TRPML1-expressing cells, Ca2+ dye fluorescence, FDSS; 0.12% of 410,000 active; activation, % (no concentration beside the values); Q9GZU1; in the data active means activation above about 50%; inconclusive means mostly about 30% to 49%; further: 0% is about no effect
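Cells: TRPML1-DL, 1X Tet inducer, ~16 h at 37 degrees C/5% CO2. Dye: ABD Ca8 no-wash + quencher, 45-90 min RT. Read: 10 s baseline, compound add, 110 s agonist phase; 54-4 EC80 (4uM final), 110 s antagonist phase.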
Numbers without * were called inactive; ? = inconclusive; . = no result shown. Unless noted, the call rests on the fitted dose curve; in most records, active means well fitted activation curve with a large enough effect; inconclusive means small, poorly fitted or top-dose-only effect; inactive means no such curve, though single readings can be large or run the other way.

SMILES	BRCA1 expr up	PKM2 activator	IL2 activator	TSG101-PTAP inh	TRPML1 inh	TRPML1 ag
COc1ccc(C(=O)Nc2nc3ccc(OC)cc3s2)cc1	2.24µM*	0.0%	-1.0	0.3%	-11.3	1.2
COc1ccc(CCNC(=O)c2ccc(Cl)cc2)cc1	16.3%	7.3%	4.1	-5.1%	-5.7	0.3
Cc1cc(NC(=O)c2cccc(Br)c2)n[nH]1	11.2µM*	.	0.6	-2.4%	5.0	-0.2
CC(C)C(=O)Nc1nnc(CCc2ccccc2)s1	61.7%	.	0.5	-3.3%	18.1	0.1
CC(=O)Nc1sc(N/N=C/c2ccc(N(C)C)cc2)nc1-c1ccc(C)cc1	84.1%	25.5%	1.0	-5.5%	4.7	-0.7
O=C(Nc1cccc(Cl)c1)c1cnc[nH]1	7.94µM*	.	1.0	0.9%	-16.8	0.5
O=C(Nc1ccc(N2CCCCC2)cc1)c1ccc(F)cc1	?	-3.0%	0.0	-4.3%	5.5	-0.8
COC(=O)c1ccc(Cn2c(SCc3ccccc3)nc3ccncc32)cc1	.	.	.	.	-9.3	0.8
COc1ccc(CNC(=O)CSc2ccsc2[N+](=O)[O-])cc1	10µM*	-14.8%	2.6	-5.4%	13.5	-0.3
O=C(Nc1nnc([C@@H]2C[C@H](O)[C@@H](CO)O2)s1)Nc1ccccc1F	6.31µM*	.	-0.6	.	.	-0.6
CCN(C(=O)CSc1nc2ccccc2n1CC(=O)NCc1ccc(OC)cc1)c1ccccc1	16.3%	.	.	.	3.6	0.5
O=C(Nc1cccc(O)c1)c1cc(-c2ccco2)on1	-9.6%	-12.4%	0.8	-1.9%	-14.4	1.3
CCOC(=O)c1sc(NC(=O)CSc2nnnn2-c2ccccc2)nc1C	-0.6%	2.5%	-0.6	-11.5%	-6.3	2.8
CCn1cc(C(=O)N(C)c2cc(C)ccc2C)c2cc(OC)c(OC)cc2c1=O	3.0%	.	.	.	-8.7	-0.8
CCC(=O)Nc1ccc(C(=O)Nc2cccc(C)n2)cc1	2.51µM*	-6.7%	-2.2	1.1%	-4.6	0.3
Cc1nc(C(=O)Nc2ccccc2)sc1C(=O)Nc1ccccc1	2.82µM*	-0.6%	-0.2	1.7%	-0.7	0.3
COc1ccc(S(=O)(=O)N2CCN(C(=O)NCc3ccccc3)CC2)cc1	-2.6%	7.08µM*	0.5	-1.3%	28.1	3.2
COc1cc(OC)c(OC)cc1/C=C/c1nccc2ccccc12	?	.	.	.	.	0.4
CCn1ccc(C(=O)Nc2ccc(Cl)cn2)n1	2.51µM*	9.2%	-2.3	1.1%	20.4	0.0
CCn1cc(C(=O)NCC(=O)OC)c2cc(OC)c(OC)cc2c1=O	7.6%	-3.2%	-2.3	-3.0%	17.6	3.3
CSc1ccccc1OCc1cc(C(=O)NC2CCOC2)no1 (stereo not given)	12.6µM*	.	-1.3	-2.8%	8.2	0.9
Cc1cc(C(=O)COC(=O)c2ccc(Cl)c(S(N)(=O)=O)c2)c(C)n1CC1CCCO1 (stereo not given)	11.2µM*	.	-1.2	-2.1%	18.7	0.4
COC(=O)C(CCSC)NC(=O)c1cc2c(n(-c3ccc(C)cc3)c1=O)CC(C)(C)CC2=O (stereo not given)	9.4%	.	.	.	-10.1	-0.2
CCCc1nnc(NC(=O)CCC(=O)Nc2ccc(Cl)cc2)s1	-0.5%	.	-1.8	45.5%	-6.8	-1.3
CCS(=O)(=O)CCSc1nc(C)cc(C)c1C#N	-7.6%	7.7%	1.7	-5.9%	-16.9	0.0
O=C(c1ccc(F)cc1)c1ccc(N2CCCC2)cc1	3.16µM*	-0.9%	0.6	-5.9%	4.6	5.4
Cc1c(O)c2c(c(C(=O)/C=C/c3ccccc3)c1O)OC(C)(C)C=C2	-42.9%	.	.	.	.	-0.7
CN1/C(=C/c2cccc[n+]2CCO)Sc2ccccc21	-18.2%	-6.1%	2.2	-3.8%	1.2	0.3
COc1ccc2nc(NC(=O)c3c(C)noc3C)sc2c1	2.82µM*	.	1.8	-5.2%	2.9	0.0

Screening results deposited in PubChem BioAssay by National Center for Advancing Translational Sciences (NCATS).
